Assay results published in PubChem BioAssay AID624206 (National Center for Advancing Translational Sciences (NCATS), 2012).
Unmarked numbers belong to inactive results. The call rests on the fitted dose curve; in most records, active means well fitted curve in the direction sought with a large enough effect; inconclusive means small, poorly fitted or top-dose-only effect, or another doubt; inactive means no such curve, though single readings can be large or run the other way.

assay: Quantitative high throughput screen to test cell viability of anti-malarial compounds targeting the delayed death phenotype.; details: HepG2 viability, CellTiter-Glo luminescence, 48 h
From the text: NIH Molecular Libraries Probe Production Network [MLPCN] NIH Chemical Genomics Center [NCGC] MLPCN Grant: R21 NS059500 Assay Provider: David Fidock and Eric Ekland, Columbia University The goal of this screen is to measuer the cytoxoxicity (against HepG2 cell line) of a set of anti-malarial compounds that target the delayed death pheonotype, by inhibiting the development of the apicoplast in the malarial parasite Plasmodium falciparum (described below) The biochemical processes that make this organelle essential for erythrocytic stage parasites are not well understood. However, antibiotics, such as azithromycin and tetracycline, which target the apicoplast translational machinery, have a potent antimalarial effect. […] We have developed a cell-based assay that measures parasite growth based on the expression of an integrated copy of a firefly luciferase reporter. To detect small molecules that cause this 'delayed death' phenotype, erythrocytes infected with the luciferase-expressing parasites were incubated with compounds for either one or two generations, corresponding to 48 and 96 hours, respectively. Compounds that inhibit parasite growth in the second generation, but not the first, should be enriched in antimalarials that target the apicoplast. Growth inhibition is detected by a decrease in luciferase activity
Cells were plated at a density of 2000 cells/well/5uL in 1536 well white tissue culture plate with culture medium. Triplicate plates were prepared. Plates were incubated at 37C, 5% CO2 for 5 hours and then 23nL of compounds and positive control were transferred to the assay plates. Tetraoctylammonium bromide was added as a positive control. Plates were then incubated at 37C, 5% CO2 for 48 hours. 5 uL of CellTitler-Glo buffer was added to each well and then incubated for 30 min at room temperature. Luminescence was measured using ViewLux (1 second, slow, 2X).

For `COc1ccc(NC(=S)N2CCC(Cc3ccccc3)CC2)cc1OC`, which max response is on record?
The max response was 0.57%.

With `CCOc1ccc(C(=O)Nc2ccc(N3CCN(C)CC3)cc2)cc1` as the compound, how does the max response read?
The max response was 8.06%.

Which max response does the source give for `COc1ccc(NC(=O)NC2CCCCCCC2)c(OC)c1` here?
Its max response is -2.67%.
